# From PubChem
# Most compounds without a hit are left out; they make up all but 7.8% or so of the library.
# PK Bst: modulators of Bacillus stearothermophilus pyruvate kinase; purified pyruvate kinase, luminescence ATP production; ribose 5-phosphate activator present at AC10; Potency, µM; 51,000 compounds, 1.2% hits; AID 361; in the data active = potency below about 11 µM; inconclusive = mostly about 12 µM to 25 µM;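 the screen sought inhibitors and activators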;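 note: scaled between full activation by ribose 5 phosphate and full inhibition by luteolin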
# Tau fil binding: tau filament binding. recombinant tau filaments, thioflavin S fluorescence, 15 h; filaments grown with octadecylsulfate alongside compound. Potency, µM (highest dose often 57.1 µM), inactives show top-dose activity change, negative = inhibition. 71,000 compounds, 2% hits;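 note: % is set by controls: 0 for no effect and ±100 for the full control effect; actives lower thioflavin S fluorescence by blocking filaments or displacing dye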
#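 Assay mix: 1 uM His-tagged tau, 30 uM sodium octadecylsulfate, thioflavine S dye in HEPES/NaCl/DTT buffer. Compound is added prior to the inducer. Fluorescence after 15 h at 37 C.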
# 15-hLO inh: 15-hLO (ALOX15) enzyme inhibition; P16050; purified 15hLO-1, xylenol orange hydroperoxide absorbance; Potency, µM (doses to about 57.1 µM), for the others: top-dose activity change, negative = inhibition, most hits filed as inhibitors; 74,000 compounds, 1.4% hits; note: % is set by controls: 0 for no effect and ±100 for the full control effect; nearly all actives have a fitted effect of over 55% in size
#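 Inhibition is scored from a chromogenic endpoint. After 15 min enzyme-compound contact, arachidonic acid (50 uM final) reacts 6 min with 40 nM 15hLO-1 at room temperature, then Fe-XO reagent is added for 30 min and absorbance ratio recorded.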
# HEK293 cAMP cs: parental HEK293 cAMP activation (counter-screen). 73,000 compounds, 2.5% hits. parental HEK293 CNG cAMP sensor, membrane potential fluorescence. Potency, µM (titrated, usually from 57.1 µM), for the others: at the highest dose activation, hits mostly activators; note: % of control where 0% means no effect; nearly all actives have a fitted effect of over 55% in size
#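 Counterscreen for endogenous-receptor signalling: CNG-channel HEK 293 cells report cAMP rise by membrane depolarization. After 60 min dye equilibration with 100 uM RO 20-1724, compounds incubated 30 min before bottom-read fluorescence at 590 nm.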
# TSHR ag: TSH receptor (human) agonism. P16473. HEK293-CNG-TSHR cells (CNG channel as cAMP sensor), membrane potential dye, cAMP. Potency, µM (highest dose often 57.1 µM), inactives show at the top dose activation, actives largely listed as activators. 73,000 compounds, 0.48% hits; active = well fitted activation curve with a large enough effect in the main read-out, with a control signal flat, not every such curve was filed as active; inconclusive = small, poorly fitted or top-dose-only effect, or a change in a side signal; inactive = no such curve, though single readings can be large or run the other way; % of control where 0% means no effect;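 note: the control signal comes from parental cells without the receptor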
# Target sequence (P16473 whole entry, looked up): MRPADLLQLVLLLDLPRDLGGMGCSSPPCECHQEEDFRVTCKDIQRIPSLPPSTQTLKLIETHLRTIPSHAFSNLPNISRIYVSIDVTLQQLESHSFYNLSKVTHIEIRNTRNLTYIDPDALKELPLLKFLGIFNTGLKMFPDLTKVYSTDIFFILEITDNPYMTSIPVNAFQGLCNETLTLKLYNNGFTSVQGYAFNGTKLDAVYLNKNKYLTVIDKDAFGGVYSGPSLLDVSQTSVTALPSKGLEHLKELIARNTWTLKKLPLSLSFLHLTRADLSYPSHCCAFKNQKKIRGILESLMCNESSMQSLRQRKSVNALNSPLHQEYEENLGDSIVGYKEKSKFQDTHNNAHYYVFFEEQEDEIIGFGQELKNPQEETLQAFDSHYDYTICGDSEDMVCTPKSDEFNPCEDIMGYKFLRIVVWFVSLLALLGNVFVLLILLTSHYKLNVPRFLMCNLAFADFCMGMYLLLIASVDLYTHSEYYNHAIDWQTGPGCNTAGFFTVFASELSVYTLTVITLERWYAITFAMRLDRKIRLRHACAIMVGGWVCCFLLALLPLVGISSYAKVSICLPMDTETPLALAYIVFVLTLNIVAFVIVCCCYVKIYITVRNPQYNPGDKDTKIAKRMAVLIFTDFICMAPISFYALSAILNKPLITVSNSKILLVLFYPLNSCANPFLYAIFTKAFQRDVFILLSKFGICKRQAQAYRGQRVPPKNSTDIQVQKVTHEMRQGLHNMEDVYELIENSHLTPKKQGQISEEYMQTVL
#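 HEK 293 cells stably expressing TSHR and a modified CNG channel, with CNG-only parental cells as counterscreen, were preloaded 60 min at room temperature with membrane potential dye containing 100 uM RO 20-1724. Compound exposure was 30 min, and depolarization was read as fluorescence at 590 nm.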
# Luciferase inh: firefly luciferase inhibition; Potency, µM (highest dose often 57.1 µM), for the others: at the highest dose activity change, negative = inhibition, actives largely listed as inhibitors; P08659; 72,000 compounds, 2.2% hits; purified firefly luciferase, luminescence, 8 min; AID 411; note: % is set by controls: 0 for no effect and ±100 for the full control effect; nearly all actives have a fitted effect of over 40% in size
#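 Luminescence read-out after 8 min at room temperature; enzyme reaction used luciferin plus 10 uM ATP (linear range) in imidazole buffer pH 7.2 with KCl, MgCl2, Tween 20 and BSA. Each sample was run as a titration.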
# An asterisk follows results filed as active; i = inactive; ? = inconclusive; . = no result given; ! = not confirmed by another sample; [ ] = another dose, or the depositor's remark. Unless noted, calls come from the whole dose curve; as a rule, active = well fitted curve in the direction sought with a large enough effect; inconclusive = small, poorly fitted or top-dose-only effect, or another doubt; inactive = no such curve, though single readings can be large; an effect the other way counts as inactive or inconclusive. Potency is the fitted concentration of half-maximal effect.
SMILES,PK Bst,Tau fil binding,15-hLO inh,HEK293 cAMP cs,TSHR ag,Luciferase inh
C/C(C[n+]1ccccc1)=N\N=C(N)N,.,3.7%[11.4 µM],3.9%[11.4 µM],7.3%[11.4 µM],-1.3%[11.4 µM],0.7%[11.4 µM]
Cc1cc(NC(=O)c2cc(-c3cccnc3)nc3c(C)c(C)ccc23)no1,>57,2.0%,-9.5%,25.1µM*,?,0.2%
COc1ccccc1-c1ccc2ncnc(NCc3cnc(C)cn3)c2c1,.,-11.8%,9.7%,25.1µM*,?,-2.7%[2.29 µM]
COc1cccc(-c2cc(C(F)(F)F)n3nc(N)nc3n2)c1,>57,-12.0%,-3.1%,-1.3%,.,1.9%
C[C@@H](C(=O)O)c1ccc(N2Cc3ccccc3C2=O)cc1,.,10.3%[25.6 µM],4.6%[25.6 µM],14.8%[25.6 µM],-2.8%[25.6 µM],5.01µM*
COc1cccc(-c2cn3nc4c(nc3n2)CCCC4)c1,4.55*,113.5%,-7.5%,2.5%,-4.1%,3.16µM*
CC1CN(C(c2cccs2)c2sc3ncnn3c2O)CC(C)O1 (stereo not drawn),.,-8.1%,5.9%,?,?,0.2%
N#Cc1cc2nc(O)c(O)nc2cc1[N+](=O)[O-],.,39.8µM*!,?,5.9%,5.1%,0.4%
CCCc1ncc(C(=O)c2ccc(OC)cc2)n1C,.,-0.3%,10µM*,13.0%,11.0%,-9.1%
CC(C)CO/N=C1/C[C@@H](O)[C@@H](O)[C@@H]2[C@@H]3C(=O)N(c4cccc(Oc5ccccc5)c4)C(=O)[C@H]3CC[C@@H]12,.,.,-9.7%[11.4 µM],2.3%[11.4 µM],2.0%[11.4 µM],-0.7%[11.4 µM]
COCCN1CCn2c(nc3cc(NC(=O)c4ccc(OC)cc4)ccc32)C1,.,25.1µM*,?,-5.2%,3.3%,-26.7%
Cc1ccc(CNc2ccc(O)cc2)cc1,>57,10µM*,?,-14.0%,-8.3%,.
O=C(Nc1ccc(N2CCN(C(=O)c3ccc(Cl)cc3)CC2)cc1)c1cccnc1,?,10µM*,-2.4%,-14.9%,-20.3%,3.1%
COc1ccc(NC(=O)c2cc3ccccc3o2)cc1,.,23.5%,-4.8%,?,?,6.31µM*
CCCCC[C@H](O)c1cccc(OCc2ccc3ccccc3n2)c1,.,-5.9%,-4.5%,20µM*,?,-11.4%
COC(=O)c1ccc(C(NC(=O)c2ccccc2)[C@]2(C)C[C@H]2C2CCCCC2)cc1 (stereo partly drawn),.,-8.7%,.,10.6%,9.6%,.
COc1ccc(-c2nsc3c(N4CCCC4)ncnc23)cc1,1.57*,6.3%,9.0%,7.1%,-2.7%,0.794µM*
CCCn1c(=O)c2ccccc2n2c(SCc3cc(=O)n4ccsc4n3)nnc12,>57,2.4%,0.6%,?,?,-0.2%
Cc1cc(C(=O)OCC(=O)N(C)C2CCS(=O)(=O)C2)c(C)n1-c1ccccc1 (stereo not drawn),>57,1.5%,-1.8%,8.8%,12.7%,1.2%
COc1ccc2c(c1OC)C(=O)N(c1cccc(C(F)(F)F)c1)C2,i,22.6%,-7.9%,?,?,12.6µM*
Cc1ccc(-c2nc3c(=O)n(C)c4ccccc4c3o2)cc1,0.175*,59.5%,-3.2%,?,?,-6.7%
CCC(=O)N1CCc2cc(S(=O)(=O)N(CC)c3cccc(C)c3)ccc21,>57,3.8%,1.4%,?,?,0.7%
CCOC(=O)Cc1csc(NS(=O)(=O)Cc2ccccc2)n1,>57,107.7%,3.5%,15.9%,25.2%,0.1%
O=C(CN1C(=O)c2cccc3cccc1c23)NCc1ccc2c(c1)OCO2,2.75*,83.9%,-6.9%,10.6%,9.3%,1.5%
COC(=O)N1[C@H](C)C=C[C@]1(Cc1ccccc1)C(=O)NCc1ccccn1,.,1.9%,?,18.1%,8.3%,.
SMILES,PK Bst,Tau fil binding,15-hLO inh,HEK293 cAMP cs,TSHR ag,Luciferase inh
CCOc1ccc(-c2nc(-c3ccc(OC)cc3)no2)cc1OCC,>57,4.7%,4.7%,16.4%,-0.8%,-7.6%
CC(=O)Nc1cccc(NC(=O)c2cc3ccccc3o2)c1,?,5.7%,8.9%,0.5%,0.0%,12.6µM*
CCc1c(C)nc(SCC(=O)c2ccc(C)c(C)c2)[nH]c1=O,>57,0.2%,-2.8%,25.1µM*,?,0.9%
CCCN1c2cccc3cccc(c23)S1(=O)=O,?,-2.9%,-1.3%,13.3%,8.9%,-7.2%
CN(C)C(=O)CSc1nnc2sc3ccccc3n12,>57,5.1%,-6.8%,-2.0%,-4.6%[11.4 µM],0.3%
CCCn1c(-c2ccc(F)cc2)nc2c(NCCN(C)C)nc(C)nc21,.,-5.7%,4.8%,?,?,.
Nc1ccc2cc3ccccc3cc2c1,.,?,?,4.1%,-10.3%,.
O=C(Nc1cccc(-c2nc3ncccc3o2)c1)c1cc2ccccc2o1,.,i,-17.0%,?,?,15.8µM*
CCN(CC)CCOC(=O)C1(c2ccc([N+](=O)[O-])cc2)CCCC1,.,12.6µM*!,?,5.2%[25.6 µM],?,0.1%
Cc1cc(C)cc(N(CC(=O)Nc2cccc(C)n2)S(=O)(=O)c2c(C)noc2C)c1,.,-12.9%,-13.8%,?,?,-3.9%
COC(=O)Cc1c(C)nc2nc(-c3ccccc3)[nH]n2c1=O,.,?,-17.4%,-19.3%,6.4%,25.1µM*
Cc1noc(C)c1C(=O)Nc1c(F)cc(F)cc1Br,>57,-8.6%,-1.6%,0.6%,7.8%,-0.5%
Cn1nnnc1SCc1csc(Nc2ccccc2)n1,>57,-11.5%,-6.1%,-1.5%,-1.0%,-4.3%
CC1(C)OC(C(O)(c2cc(C(F)(F)F)cc(C(F)(F)F)c2)c2cc(C(F)(F)F)cc(C(F)(F)F)c2)C(C(O)(c2cc(C(F)(F)F)cc(C(F)(F)F)c2)c2cc(C(F)(F)F)cc(C(F)(F)F)c2)O1 (stereo not drawn),.,.,2.0%[11.4 µM],-1.1%[11.4 µM],-3.4%[11.4 µM],.
Cc1cccc2c1Oc1ccccc1[C@@H]2NC(=O)c1ccc([N+](=O)[O-])cc1,.,0.9%[11.4 µM],4.5%[11.4 µM],?,?,1.6%[11.4 µM]
O=[N+]([O-])c1cccc(Cl)c1Cl,.,4.4%,-3.7%,7.4%,-3.4%,.
N#Cc1nc(-c2ccc(OCc3ccccc3)cc2)oc1N1CCC(C(N)=O)CC1,4.87*,58.7%,?,-4.7%,6.8%,2.3%
CCOc1ccc2nc(-c3ccccc3)[nH]c2c1,1.97*,-5.5%,1.4%,15.8µM*,?,3.16µM*
CSCC[C@H](NC(=O)NCc1ccc(F)cc1)C(=O)O,>57,10.1%,-11.0%,8.0%,-1.2%,2.8%
